“And” between values parts separate entries of the source, which are not always exact repeats. Equal entries are not always repeated. Results filed as inconclusive are left out. Where a structure was tested more than once in an assay, its records may differ in their call. The source made the active and inactive calls. Calls come from the whole dose curve; as a rule, active = well fitted inhibition curve with a large enough effect; inconclusive = small, poorly fitted or top-dose-only effect; inactive = flat fitted curve, though single readings scatter.
Columns and labels:
HaCat [1] = assay: Cytotoxic Profiling of Annotated Libraries Using Quantitative High-Throughput Screening (AID 1296008); settings: Five cell lines viability, CellTiter-Glo ATP luminescence, 48-72 h; max response: stronger effect = lower value; note: potency is the fitted concentration of half-maximal effect
How it was run: (§1)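 Cells exposed to compounds for 48 or 72 hr at 37 degrees Celsius. Viability read as ATP-coupled luminescence with CellTiter-Glo after 10 min at room temperature.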

KB-3-1 = assay: as above; settings: Five cell lines viability, CellTiter-Glo ATP luminescence, 48-72 h; max response: stronger effect = lower value
How it was run: as §1

NIH3T3 [2] = assay: as above; settings: Five cell lines viability, CellTiter-Glo ATP luminescence, 48-72 h; max response: stronger effect = lower value
How it was run: as §1

MCC-13 = assay: qHTS assay to identify novel small-molecules to repurpose for Merkel cell carcinoma treatment (AID 1296009); settings: MCC and control cell lines, CellTiter-Glo viability, 72 h; series mostly up to 46 µM
How it was run: (§2)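 Dose-response viability screen; 72 hr exposure at 37 degree celsius; CellTiter-Glo added, 10 min room temperature, luminescence read; RLUs scaled between no-cell and DMSO wells.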

MCC-26 = assay: as above; settings: MCC and control cell lines, CellTiter-Glo viability, 72 h; series mostly up to 46 µM
How it was run: as §2

MKL-1 = assay: as above; settings: MCC and control cell lines, CellTiter-Glo viability, 72 h; series mostly up to 46 µM
How it was run: as §2

MKL-2 = assay: as above; settings: MCC and control cell lines, CellTiter-Glo viability, 72 h; series mostly up to 46 µM
How it was run: as §2

NIH3T3 [3] = assay: as above; settings: MCC and control cell lines, CellTiter-Glo viability, 72 h; at 44.8 µM (top of the series) unless noted
How it was run: as §2

HACAT [4] = assay: as above; settings: MCC and control cell lines, CellTiter-Glo viability, 72 h; at 44.8 µM (top of the series) unless noted
How it was run: as §2

HEK293T = assay: as above; settings: MCC and control cell lines, CellTiter-Glo viability, 72 h; at 44.8 µM (top of the series)
How it was run: as §2
% is set by controls: 0 for no effect and ±100 for the full control effect.
Note: nearly all actives have a fitted effect of over 60% in size.

Cc1cc(SCc2sc(-c3ccc(C(F)(F)F)cc3)nc2C)ccc1OCC(=O)O
inactive: max response (HaCat [1]) -0.39% and 1.93% | max response (KB-3-1) 0.144% | outcome (KB-3-1) | outcome (NIH3T3 [2]) | Potency (MCC-13) | Potency (MCC-26) | Potency (MKL-1) | Potency (MKL-2) | outcome (NIH3T3 [3])

Nc1nc2ccc(OC(F)(F)F)cc2s1
inactive: max response (HaCat [1]) -58.3% | outcome (HaCat [1]) | max response (KB-3-1) -6.76% | max response (NIH3T3 [2]) -3.98% | outcome (HACAT [4]) | Potency (MCC-13) | Potency (MCC-26) | Potency (MKL-1) | Potency (MKL-2)

Cc1ccc(N(CC2=NCCN2)c2cccc(O)c2)cc1
inactive: max response (HaCat [1]) 1.48% | outcome (HaCat [1]) | max response (KB-3-1) 5.53% and -7.75% | max response (NIH3T3 [2]) -17.8% and -24.2% | outcome (HACAT [4]) | Potency (MCC-13) | Potency (MCC-26) | Potency (MKL-1) | Potency (MKL-2)

CC(C=CC1=C(C)CCCC1(C)C)=CC=CC(C)=CC(=O)O
inactive: outcome (HaCat [1]) | max response (KB-3-1) 4.44% | outcome (KB-3-1) | max response (NIH3T3 [2]) -0.0926% | outcome (NIH3T3 [2]) | outcome (HACAT [4]) | outcome (HEK293T) | Potency (MCC-13) | Potency (MCC-26) | Potency (MKL-1) | Potency (MKL-2) | outcome (NIH3T3 [3])

Cc1cnc(NC(=O)C2=C(O)c3ccccc3S(=O)(=O)N2C)s1
inactive: outcome (HaCat [1]) | max response (KB-3-1) -5.8% and -11.4% and -4.48% | max response (NIH3T3 [2]) -2.32% | outcome (NIH3T3 [2]) | outcome (HACAT [4]) | outcome (HEK293T) | Potency (MCC-13) | Potency (MCC-26) | Potency (MKL-1) | Potency (MKL-2) | outcome (NIH3T3 [3])

CNC(=O)c1ccc(C)c(-n2c(C)cc(OCc3ccc(F)cc3F)c(Br)c2=O)c1
inactive: max response (HaCat [1]) -14.3% | outcome (HaCat [1]) | max response (KB-3-1) -4.9% | max response (NIH3T3 [2]) 2.56% | outcome (NIH3T3 [2]) | outcome (HACAT [4]) | Potency (MCC-13) | Potency (MCC-26) | Potency (MKL-1) | outcome (NIH3T3 [3])

CCCC(CCC)C(=O)O
inactive: max response (HaCat [1]) 2.57% | outcome (HaCat [1]) | max response (KB-3-1) 5.52% and 6.84% | max response (NIH3T3 [2]) 0.659% | outcome (HACAT [4]) | Potency (MCC-13) | Potency (MCC-26) | Potency (MKL-1) | Potency (MKL-2)

Cc1ccnc(NS(=O)(=O)c2ccc(NC(=O)Nc3ccc(S(=O)(=O)Nc4nccc(C)n4)cc3)cc2)n1
active: Potency (HaCat [1]) 1.48 µM | Potency (KB-3-1) 2.35 µM | Potency (NIH3T3 [2]) 2.09 µM
inactive: max response (HaCat [1]) -9.99% | outcome (KB-3-1) | max response (NIH3T3 [2]) -7.88% | Potency (MCC-13) | Potency (MCC-26) | Potency (MKL-1) | Potency (MKL-2)

O=C1CCC(N2C(=O)c3ccccc3C2=O)C(=O)N1 (stereo unspecified)
inactive: max response (HaCat [1]) 2.55% | outcome (HaCat [1]) | max response (KB-3-1) 0.83% and 2.13% | max response (NIH3T3 [2]) -0.804% | outcome (NIH3T3 [2]) | outcome (HACAT [4]) | outcome (HEK293T) | Potency (MCC-13) | Potency (MCC-26) | Potency (MKL-1) | Potency (MKL-2) | outcome (NIH3T3 [3])

Cc1ccccc1C(OCCN(C)C)c1ccccc1 (stereo unspecified)
inactive: max response (HaCat [1]) -11.7% | outcome (HaCat [1]) | max response (KB-3-1) 4.24% and -3.9% | outcome (KB-3-1) | max response (NIH3T3 [2]) -2.58% and 4.52% | outcome (HACAT [4]) | Potency (MCC-13) | Potency (MCC-26) | Potency (MKL-1) | Potency (MKL-2)

O=NN(CCCl)C(=O)NCCCl
inactive: max response (HaCat [1]) -4.95% | outcome (HaCat [1]) | max response (KB-3-1) 10.2% and 5.9% | max response (NIH3T3 [2]) 3.76% and 1.65% | outcome (HACAT [4]) | outcome (HEK293T) inactive; activator | Potency (MCC-13) | Potency (MCC-26) | Potency (MKL-1) | Potency (MKL-2)

CNC[C@H](O)c1cccc(O)c1
inactive: max response (HaCat [1]) -21.3% | outcome (HaCat [1]) | max response (KB-3-1) 3.69% | outcome (KB-3-1) | max response (NIH3T3 [2]) 3.51% | outcome (NIH3T3 [2]) | outcome (HACAT [4]) | Potency (MCC-13) | Potency (MCC-26) | Potency (MKL-1) | Potency (MKL-2) | outcome (NIH3T3 [3])

COc1c(Cl)cc2c([nH]c3cnccc32)c1NC(=O)c1cccnc1C
inactive: outcome (HaCat [1]) | max response (KB-3-1) 9.41% | outcome (KB-3-1) | max response (NIH3T3 [2]) -6% and -16.3% | outcome (HACAT [4]) | Potency (MCC-13) | Potency (MCC-26) | Potency (MKL-1) | Potency (MKL-2)

OC(CN1CCC(Cc2ccc(F)cc2)CC1)c1ccc(Cl)cc1 (stereo unspecified)
inactive: max response (HaCat [1]) 0.0814% | outcome (HaCat [1]) | max response (KB-3-1) -3.87% and 8.37% | max response (NIH3T3 [2]) 0.966% and 1.02% | outcome (HACAT [4]) | Potency (MCC-13) | Potency (MCC-26) | Potency (MKL-1) | Potency (MKL-2)

N#CC[C@H](C1CCCC1)n1cc(-c2ncnc3[nH]ccc23)cn1
inactive: max response (HaCat [1]) 0.777% | outcome (HaCat [1]) | outcome (HACAT [4]) | Potency (MCC-13) | Potency (MCC-26) | Potency (MKL-1) | Potency (MKL-2)

CC(C)(Sc1ccc(CCN(CCCCC2CCCCC2)C(=O)NC2CCCCC2)cc1)C(=O)O
inactive: max response (HaCat [1]) -19.6% and 1.18% | max response (KB-3-1) 5.99% | outcome (KB-3-1) | max response (NIH3T3 [2]) -1.54% and 3.22% | Potency (MCC-13) | Potency (MCC-26)

OC(CCN1CCCCC1)(c1ccccc1)C1CC2C=CC1C2 (stereo unspecified)
inactive: max response (HaCat [1]) -0.0685% | outcome (HaCat [1]) | max response (KB-3-1) -2.63% and -12.8% | outcome (KB-3-1) | outcome (NIH3T3 [2]) | outcome (HACAT [4]) | outcome (HEK293T) | Potency (MCC-13) | Potency (MCC-26) | Potency (MKL-1) | Potency (MKL-2) | outcome (NIH3T3 [3])

Reference: PubChem BioAssay (NCATS)
